Assay outcomes as filed in PubChem BioAssay.
PP1 inh: blocks human PP1-alpha phosphatase, a PP5 counter-screen. 320,000 tested, 0.9% active. purified PP1alpha, OMFP fluorescence. AID 2235. P62136. inhibition, % at 6.7 µM;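 active = inhibition above the mean inhibition of all tested compounds plus 3 SD, computed separately for each screening campaign, cut at about 15% in these data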
Granule exo inh: lytic granule exocytosis inhibition. AID 651702. inhibition, % at 10 µM. 360,000 tested, 0.66% active. TALL-104 LAMP-1 surface exposure, flow cytometry; cells stimulated with thapsigargin and PMA;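 active = inhibition above about 55%, limit read from the data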
IDE inh: cellular human IDE inhibition. inhibition, % at 5.59 µM. 320,000 tested, 0.41% active. HEK cells, FAbetaB cleavage, fluorescence polarization. P14735;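 active = percent inhibition above the average of all tested compounds plus 3 SD, set per screening campaign, cut at about 16% in these data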;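 also: IDE supplied by intact live HEK cells; FP after avidin binding of uncleaved biotin substrate so inhibition keeps polarization high; 0% = DMSO wells and 100% = 60 µM reference IDE inhibitor Ii1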
PP5 primary: inhibitors of human protein phosphatase 5 (PP5); P53041; purified PP5c, OMFP substrate fluorescence; inhibition, % at 6.7 µM; 320,000 tested, 0.18% active;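 active = inhibition above the campaign's mean inhibition across all tested compounds plus 3 SD, cut at about 9.5% in these data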;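 also: 0% = DMSO only and 100% = 100 µM cantharidin control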
SKKanGAS inh: inhibitors of SKKanGAS S. pyogenes growth in kanamycin (SK-promoter or general growth effect). BacTiter-Glo, 6 h. inhibition, % at 7.5 µM. 300,000 tested, 1.3% active. AID 1662;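 active = mean replicate score, as percent of positive control median, at least 50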;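 also: strain carries kanamycin resistance gene driven by streptokinase promoter and grows in 40 µg/ml kanamycin; loss of luminescence reflects streptokinase promoter inhibition or plain growth inhibition; 0% = median of DMSO wells and 100% = positive control at its reference dose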
IDE act: boosts human insulin-degrading enzyme activity in HEK cells; FAbeta-B cleavage, fluorescence polarization; 0% vehicle, 100% cell-free pure enzyme wells; activation, % at 5.96 µM; 340,000 tested, 0.073% active;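 active = activation above the mean of all tested compounds plus 3 SD, set per screening campaign, cut at about 17% in these data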
* marks the source's active call; other numbers are inactive results; . = no result given. Sampled rows, rich in hits. Any-hit rate of the full collection: about 2.8%.

SMILES	PP1 inh	Granule exo inh	IDE inh	PP5 primary	SKKanGAS inh	IDE act
CCC(=O)OC1CCC2C3CCC4CC(=O)C=CC4(C)C3CCC12C (stereo not drawn)	.	6	.	.	.	4
COC(=O)C1CN(C#N)N(c2ccc(Cl)cc2)C12c1ccccc1-c1ccccc12 (stereo not drawn)	10	69*	-1	2	67*	0
CC(C)CCn1c(N)c(C(=O)NCc2cccs2)c2nc3ccccc3nc21	-2	32	-1	0	16	4
CCCNC1=C(C)C(=O)C2=C(C1=O)C(COC(N)=O)[C@]1(OC)C3NC3CN21 (stereo partly drawn)	-3	2	0	-3	109*	2
c1ccc(Cn2ccnc2)cc1	-3	-3	-3	0	0	4
CC(C)CCNC(=O)c1c(N)n(Cc2ccc3c(c2)OCO3)c2nc3ccccc3nc12	4	56*	2	0	13	-2
C[C@@H]1CN([C@H](C)CO)C(=O)CCCn2cc(nn2)CO[C@H]1CN(C)C(=O)Oc1cccc2ccccc12	.	5	.	.	.	.
CC(=O)c1ccc2c(c1)C1C(Cl)C(Sc3ccccc3[N+](=O)[O-])CC1C(c1ccccc1[N+](=O)[O-])N2 (stereo not drawn)	16*	4	7	2	18	-5
O[C@@H]1CCCN2CCc3c([nH]c4ccccc34)[C@H]12	-6	2	10	4	98*	0
CCn1nc(-c2ccccc2)nc2c(=O)n(C)c(=O)nc1-2	39*	52	-4	4	95*	4
O=P(Nc1ccccc1)(Oc1ccccc1)Oc1ccccc1	5	25	-7	3	8	-6
O=C(Nc1ccc(F)cc1)c1c(O)c2c(n(Cc3ccccc3)c1=O)CCCC2	-3	6	8	2	-5	3
CO[C@H]1C=CCCC=CC(=O)O[C@H]([C@H](C)C(=O)CCCC2CC(=O)NC(=O)C2)C(C)=C[C@@H](C)[C@@H]1O	.	-2	.	.	.	.
CCCCCn1c(=O)c(C(=O)Nc2ccccc2C)c(O)c2ccccc21	-2	11	4	2	-2	4
O=C1NC(=O)C(=Cc2ccc(Sc3ccccc3)o2)C(=O)N1	3	98*	8	1	1	-5
CC(C)C[C@H]1COc2cc(N3CCN(C)CC3)ccc2S(=O)(=O)N1	.	-4	.	.	.	.
COC1CC2C=C(C)C=CC=CC(=O)NC(c3ccccc3)CC=CCCC(O)CC(=O)C2=C1O (stereo not drawn)	.	36	.	.	.	.
CC1CCC(C(C)C)C(OC(=O)Cn2c(COc3ccccc3)[n+](C)c3ccccc32)C1 (stereo not drawn)	15	84*	-10	2	19	21*
CCCCn1c(O)c(C(C)=Nc2ccc(OCC)cc2)c(=O)[nH]c1=O	1	-3	5	3	65*	1
CCC(c1nnnn1-c1ccc(OC)cc1)N1CCC2(CC1)C(=O)NCN2c1ccccc1 (stereo not drawn)	.	0	.	.	.	.
CCOC(=O)[C@]12Cc3ccccc3[C@H]1N(C(C)C)C(=O)c1ccccc12	.	-13	.	.	.	.
CCC(C)(O)C(=O)OC1C(=O)OC2CC3C(C)=CC(O)C(O)C3(C)C3C4(O)OCC23C1C(C)C4O (stereo not drawn)	.	7	.	.	.	.
COc1ccc(-c2nc3ccccc3c(=O)n2-c2ccc(OC)cc2)cc1	-4	-2	4	0	4	4
CCCCn1c(=O)c(C(=O)Nc2nnc(C(C)C)s2)c(O)c2ccccc21	1	.	-10	-2	95*	.
COc1ccc(-[n+]2c(-c3ccccc3)cc(-c3ccc(C)cc3)cc2-c2ccccc2)cc1	4	74*	1	3	-1	-5
SMILES	PP1 inh	Granule exo inh	IDE inh	PP5 primary	SKKanGAS inh	IDE act
O=C(/C=C/c1c[nH]c2ccccc12)c1c(O)n(CCc2ccccc2)c(=O)[nH]c1=O	1	13	-5	0	85*	.
CCOC(=O)c1c(-n2c(C)cc(/C=C3\C(=O)NC(=O)N(C)C3=O)c2C)sc2c1CCCC2	5	57*	7	6	24	2
CCCCCCCn1c(=O)c(C(=O)Nc2cnccn2)c(O)c2ccccc21	-10	-18	5	-1	60*	-1
COc1ccc(-n2nnnc2C(CCc2ccccc2)N2CCC3(CC2)C(=O)NCN3c2ccccc2)cc1 (stereo not drawn)	.	6	.	.	.	.
CCCC12CN3CC(CCC)(CN(C1)C3c1ccccn1)C2=O (stereo not drawn)	10	-6	2	2	75*	-4
O=C1NCN(c2ccccc2)C12CCN(C(c1cccc3ccccc13)c1nnnn1C1CCCC1)CC2 (stereo not drawn)	.	-2	.	.	.	.
NC(Cc1ccc(F)cc1)c1csc(Nc2ncccn2)n1 (stereo not drawn)	.	10	.	.	.	.
CCCCCn1c(=O)c(C(=O)Nc2nc(CC(=O)OCC)cs2)c(O)c2ccccc21	1	-1	-2	-2	71*	0
CC(=O)OC1CC2OC3C=C(C)CCC3(C)C1(C)C21CO1 (stereo not drawn)	.	6	.	.	.	.
O=C(O)CC1OCC=C2CN3CCC45c6ccccc6NC4C1C2CC35 (stereo not drawn)	-1	-2	5	0	10	2
CN(Cc1cccc(-c2ccncc2)c1)C(=O)Oc1ccccc1Cc1ccccc1	.	27	.	.	.	.
CCCC/C(C)=C/[C@@H](NP(=O)(c1ccccc1)c1ccccc1)c1ccccc1	16*	0	6	8	73*	3
Oc1cccc2cccnc12	-6	0	-2	-3	94*	.
CC(=O)c1ccc2c(c1)C1C(Cl)C(Sc3ccccc3[N+](=O)[O-])CC1C(c1ccccc1)N2 (stereo not drawn)	9	15	-1	1	7	5
COC(=O)C1=C(c2ccc(OC(F)(F)F)cc2)C[C@@H]2CC[C@H]1N2C(=O)NCCOc1ccccc1	3	5	-7	8	.	7
O=C(OCc1ccccc1)N1CCC2CC1c1cc(N3Cc4ccccc4-n4nncc4C3)ccc12 (stereo not drawn)	.	-1	.	.	.	.
CCCCCn1c(=O)c(C(=O)Nc2cnccn2)c(O)c2ccccc21	-1	-2	-4	-1	81*	-2
CNc1ccc2oc(C[C@H]3O[C@@]4(CC[C@H]3C)O[C@H]([C@H](C)C(=O)c3ccc[nH]3)[C@H](C)C[C@H]4C)nc2c1C(=O)O	17*	33	-1	5	107*	3
O=C(Nc1cccnc1)c1c(O)c2c(n(Cc3ccccc3)c1=O)CCCC2	5	11	10	1	52*	7
CSc1ccc(NC(=O)C2(C)CCN2C(=O)C2(c3ccccc3)CC2)cc1 (stereo not drawn)	.	-4	.	.	.	.
CC(C)=CCc1c(O)cc2c(c1O)C(=O)CC(c1ccc(O)cc1)O2 (stereo not drawn)	-3	12	-4	4	50*	6
CCCCn1c(=O)c(C(=O)Nc2ccccc2)c(O)c2ccccc21	-2	0	-4	2	-6	3
